# Experimental data published in PubChem BioAssay (NCATS).
# Inconclusive results are not listed. Where a call stands in place of a potency, no number is given. Activity calls are given as the source filed them. Calls follow the shape of the dose curve; as a rule, active = well fitted curve in the direction sought with a large enough effect; inconclusive = small, poorly fitted or top-dose-only effect, or another doubt; inactive = no such curve, though single readings can be large; an effect the other way counts as inactive or inconclusive.
# Assays:
# [1] = molecular target: Metallo-beta-lactamase type 2 (Klebsiella pneumoniae) (UniProt C7C422); test: qHTS to identify inhibitors of the New Delhi Metallo-beta-lactamase (NDM): assay validation screen against the NCATS LOPAC Collection (AID 1794843); also: series mostly up to about 38 µM
# Metallo-beta-lactamase type 2 (Klebsiella pneumoniae), sequence (C7C422 whole entry, looked up): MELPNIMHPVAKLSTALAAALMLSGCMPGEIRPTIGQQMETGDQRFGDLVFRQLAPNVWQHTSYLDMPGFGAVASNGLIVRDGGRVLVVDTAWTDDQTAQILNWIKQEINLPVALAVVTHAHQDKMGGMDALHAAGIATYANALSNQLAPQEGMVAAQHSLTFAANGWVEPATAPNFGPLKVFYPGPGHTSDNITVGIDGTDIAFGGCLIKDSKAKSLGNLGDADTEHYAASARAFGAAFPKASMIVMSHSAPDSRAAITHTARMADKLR
# Method in brief: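 Absorbance at 485 nm from nitrocefin turnover (50 uM solution added), read at plateau, gives the read-out. Compounds in DMSO were incubated first with 2 nM final NDM-1 in pH 7.0 HEPES buffer containing 1 uM ZnSO4 and 0.01% Tween20.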
# [2] = molecular target: Phospholipid hydroperoxide glutathione peroxidase GPX4 (Homo sapiens) (UniProt P36969); test: Primary qHTS Assay for Inhibitors of Recombinant Selenoprotein Glutathione Peroxidase 4 (GPX4) (AID 1845192); also: nearly all actives have a fitted effect of over 65% in size; also: potency is read from the fitted curve at half-maximal effect
# Phospholipid hydroperoxide glutathione peroxidase GPX4 (Homo sapiens), sequence (P36969 whole entry, looked up): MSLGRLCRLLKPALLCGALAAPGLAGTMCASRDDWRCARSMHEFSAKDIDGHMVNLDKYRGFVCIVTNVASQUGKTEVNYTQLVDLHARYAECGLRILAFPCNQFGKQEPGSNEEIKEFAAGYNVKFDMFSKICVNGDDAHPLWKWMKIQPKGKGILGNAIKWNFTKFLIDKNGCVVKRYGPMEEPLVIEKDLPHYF
# Method in brief: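 qHTS, GR-coupled: GPX4 200 nM + cpd 30 min RT → GSH 1 mM, NADPH 0.5 mM, GR 100 nM → CHP 0.5 mM start; fluor 340/450 at t0 and t15 min; no-enzyme wells as control.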
# [3] = Quantitative High-Throughput drug screen in 47 multiple myeloma cell lines against the NCATS MIPE library collection: FR4_PLB cell viability assay (AID 1918924; also: nearly all actives have a fitted effect of over 35% in size; also: potency is read from the fitted curve at half-maximal effect)
# Method in brief: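 Relative luminescence from CellTiter-Glo served as the viability signal, referenced to DMSO-treated (100%) and cell-free medium (0%) controls. Treatment lasted 48 hours at 37C with 500 cells per well.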
# [4] = Quantitative High-Throughput drug screen in 47 multiple myeloma cell lines against the NCATS MIPE library collection: Delta47_JCRB cell viability assay (AID 1918925; also: nearly all actives have a fitted effect of over 45% in size; also: potency is read from the fitted curve at half-maximal effect)
# Method in brief: (§1)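 We plated 500 myeloma cells per well, pinned in MIPE 4.0 compounds, and incubated for 48 hours at 37C. ATP was then quantified with CellTiter-Glo, with DMSO and media-only wells defining 100% and 0%.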
# [5] = Quantitative High-Throughput drug screen in 47 multiple myeloma cell lines against the NCATS MIPE library collection: AMO1_DSMZ cell viability assay (AID 1918927; also: nearly all actives have a fitted effect of over 30% in size; also: potency is read from the fitted curve at half-maximal effect)
# Method in brief: as §1
# [6] = Quantitative High-Throughput drug screen in 47 multiple myeloma cell lines against the NCATS MIPE library collection: ARP1_JJKsccF8 cell viability assay (AID 1918928; also: nearly all actives have a fitted effect of over 40% in size; also: potency is read from the fitted curve at half-maximal effect)
# Method in brief: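 CellTiter-Glo luminescence after 48 h exposure gives viability, scaled between DMSO-only (100%) and media-only (0%) controls. Library compounds are pinned onto 500 myeloma cells per well, incubated at 37C with 5% CO2.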
# [7] = molecular target: Glutathione peroxidase 1 (Homo sapiens) (UniProt P07203); test: Primary qHTS Assay for Inhibitors of Recombinant Selenoprotein Glutathione Peroxidase 1 (GPX1) (AID 1845191); also: nearly all actives have a fitted effect of over 65% in size; also: potency is read from the fitted curve at half-maximal effect
# Glutathione peroxidase 1 (Homo sapiens), sequence (P07203 whole entry, looked up): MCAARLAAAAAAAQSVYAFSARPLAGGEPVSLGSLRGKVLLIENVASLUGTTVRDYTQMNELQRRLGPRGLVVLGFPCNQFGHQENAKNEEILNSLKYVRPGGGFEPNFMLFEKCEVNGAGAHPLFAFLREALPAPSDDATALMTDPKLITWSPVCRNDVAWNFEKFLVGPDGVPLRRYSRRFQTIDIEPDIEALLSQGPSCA
# Method in brief: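 GPX1 10 nM, GR 100 nM, GSH 1 mM, NADPH 0.5 mM, CHP 0.5 mM (final). 30-min cpd preincubation, RT. Ex340/Em450 read t=0, t=15 min.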
# [8] = Quantitative High-Throughput drug screen in 47 multiple myeloma cell lines against the NCATS MIPE library collection: EJM_DSMZ cell viability assay (AID 1918926; also: nearly all actives have a fitted effect of over 30% in size; also: potency is read from the fitted curve at half-maximal effect)
# Method in brief: as §1
# [9] = molecular target: Luciferin 4-monooxygenase (Photinus pyralis) (UniProt P08659); test: Primary firefly luciferase (FLuc) qHTS assay for identification of artifact compounds. (AID 1845220); also: nearly all actives have a fitted effect of over 60% in size
# Method in brief: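 Reaction readout was CCD-imaged luminescence, taken 5 min after adding 10 nM purified firefly enzyme to compound-treated wells holding 10 uM luciferin and ATP in pH 7.6 buffer.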
# [10] = Primary fluorescence-based thiol-reactive (MSTI) qHTS assay for identification of artifact compounds. (AID 1845221); also: nearly all actives have a fitted effect of over 65% in size; also: potency is read from the fitted curve at half-maximal effect
# Method in brief: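 Probe: MSTI 4 uM, PBS pH 7.4, 2% DMSO. Incubation 1 h, RT, light-protected. Readout fluorescence 525/598 nm.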
# [11] = system: Nanoluciferase (engineered Oplophorus gracilirostris luciferase); test: Primary Nanoluciferase (NLuc) qHTS assay for identification of artifact compounds. (AID 1845222);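 also: NLuc secreted into diluted conditioned medium of S16 cells; series mostly up to about 54 µM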
# Method in brief: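 Concentration-response data were obtained by luminescence after 5 min with Nano-Glo substrate at 1:100. The enzyme was diluted S16 NLuc-expressing cell medium, preincubated with compound for 15 min at RT. Curves were fitted with a 4-parameter Hill model.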
# [12] = Primary redox qHTS assay for identification of artifact compounds. (AID 1845223)
# Method in brief: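 Redox-cycling detection via DTT (250 uM final) oxidation coupled to Amplex Red (25 uM)/HRP (250 mU/mL) in HBSS. 15 min preincubation plus 30 min after DTT, room temperature. Ex/Em 525/598 nm; 4-parameter Hill fit against DMSO and 10 uM DA3003.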
SMILES,outcome [1],Potency [2],Potency [3],Potency [4],Potency [5],Potency [6],Potency [7],Potency [8],Potency [9],Potency [10],outcome [11],outcome [12]
OC(CN1CCC(Cc2ccc(F)cc2)CC1)c1ccc(Cl)cc1 (stereo not given),inactive,inactive,inactive,inactive,inactive,inactive,–,–,–,–,–,–
Clc1cccc(Cl)c1NC1=NCCN1,inactive,inactive,–,inactive,inactive,inactive,inactive,inactive,–,–,–,–
CC(C[N+](C)(C)C)OC(N)=O (stereo not given),inactive,inactive,–,inactive,inactive,–,inactive,inactive,–,–,–,–
O=C(O)CCc1ccc(NCc2cccc(Oc3ccccc3)c2)cc1,inactive,inactive,inactive,inactive,inactive,inactive,inactive,inactive,inactive,1.68 µM (active),inactive,–
CCn1cc(C(=O)O)c(=O)c2cc(F)c(N3CCNC(C)C3)c(F)c21 (stereo not given),inactive,inactive,inactive,–,inactive,inactive,inactive,inactive,–,–,–,–
Cc1cccc(-c2[nH]c(C(C)(C)C)nc2-c2ccc3nccnc3c2)n1,inactive,inactive,–,3.32 µM (active),5.26 µM (active),–,inactive,–,–,–,–,–
N[C@@H]1CONC1=O,inactive,inactive,inactive,inactive,inactive,–,inactive,inactive,–,–,–,–
O=c1[nH]cnc2[nH]ncc12,inactive,inactive,inactive,inactive,inactive,inactive,inactive,inactive,–,–,–,–
Cc1[nH]c(=O)c(C#N)cc1-c1ccncc1,inactive,inactive,–,7.43 µM (active),23.5 µM (active),–,inactive,inactive,–,–,–,–
CN([C@@H](Cc1ccc(OS(=O)(=O)c2cccc3cnccc23)cc1)C(=O)N1CCN(c2ccccc2)CC1)S(=O)(=O)c1cccc2cnccc12,–,inactive,–,–,–,–,inactive,–,–,–,–,–
Cc1ccc(N(CC2=NCCN2)c2cccc(O)c2)cc1,inactive,inactive,20.9 µM (active),inactive,23.5 µM (active),–,inactive,inactive,–,–,–,–
CCC(C)N(C)C(=O)c1cc2ccccc2c(-c2ccccc2Cl)n1 (stereo not given),inactive,inactive,inactive,inactive,–,0.296 µM (active),inactive,inactive,–,–,–,–
NNCCc1ccccc1,inactive,inactive,6.62 µM (active),inactive,18.7 µM (active),–,inactive,inactive,–,–,–,–
CCOC(=O)C1=C[C@]2(CC)CCCN3CCc4c(n1c1ccccc41)[C@@H]32,inactive,inactive,20.9 µM (active),10.5 µM (active),16.6 µM (active),20.9 µM (active),12.8 µM (active),20.9 µM (active),–,–,–,–
OC(CCN1CCCCC1)(c1ccccc1)C1CC2C=CC1C2 (stereo not given),inactive,inactive,inactive,inactive,inactive,inactive,inactive,inactive,–,–,–,–
NCCCC(N)(C(=O)O)C(F)F (stereo not given),inactive,inactive,16.6 µM (active),–,–,–,inactive,inactive,–,–,–,–
Cc1cn[nH]c1,inactive,inactive,0.0526 µM (active),0.296 µM (active),–,–,inactive,0.105 µM (active),–,–,–,–
O=NN(CCCl)C(=O)NCCCl,inactive,inactive,–,inactive,inactive,–,inactive,inactive,–,–,–,–
CC(C)(C)NCC(O)c1ccc(O)c(CO)c1 (stereo not given),inactive,inactive,inactive,inactive,inactive,–,inactive,inactive,–,–,–,–
COc1ccccc1[C@H](c1cccc2ccccc12)[C@@](C)(C#N)C(=O)N1CCC(c2cccc(C(F)(F)F)c2)CC1,–,inactive,–,8.33 µM (active),2.64 µM (active),8.33 µM (active),inactive,13.2 µM (active),inactive,inactive,inactive,inactive
CS(=O)(=O)Oc1ccc2c(NC(N)=O)c(C(=O)c3ccc(Cl)cc3Cl)oc2c1,–,inactive,inactive,14.8 µM (active),9.35 µM (active),–,inactive,inactive,–,–,–,–
C/C(=C\C(=O)Nc1ccccc1C(=O)O)c1ccc2ccccc2c1,–,18 µM (active),–,–,–,–,inactive,–,–,–,–,–
CCOc1cc(C(=O)Nc2ccc(Cl)c(-c3nc4ccccc4[nH]3)c2)cc(OCC)c1OCC,–,inactive,–,18.7 µM (active),–,–,inactive,13.2 µM (active),inactive,inactive,inactive,inactive
Cc1cc(Nc2nc(N[C@@H](C)c3ncc(F)cn3)ncc2Cl)n[nH]1,–,inactive,–,inactive,–,–,inactive,2.64 µM (active),inactive,inactive,inactive,inactive
COc1cc2nccc(Oc3ccc(NC(=O)NC4CC4)c(Cl)c3)c2cc1C(N)=O,–,inactive,23.5 µM (active),13.2 µM (active),2.09 µM (active),–,inactive,2.09 µM (active),inactive,inactive,inactive,inactive
